Results as given in PubChem BioAssay AID720617 (Broad Institute, 2013).
Inconclusive results are not listed. Activity calls are given as the source filed them.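 Rule for the calls: active = active at all three treatment times, each with half-maximal potency within twice the top valid dose, signal falling; inconclusive = treatment times disagree on the call; inactive = inactive at all three times, including opposite responses.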

Test: viability loss in CCRF-CEM T-lymphoblasts – cell-based, Alamar Blue fluorescence, several timepoints, dry powder, mechanism study for HRAS target identification, late-stage follow-up (AID 720617)
Settings: activity change: measured here: 8 h treatment viability, at 35 µM, stronger effect = lower value

Row | Compound | activity change | outcome
1 | CCC(=O)N(c1ccc(OC)c(Cl)c1)C(C(=O)NCCc1ccccc1)c1cccs1 (centres undefined) | 6.85% | inactive
2 | Cc1onc(C(=O)N2CCN(C(c3ccncc3)c3ccncc3)CC2)c1[N+](=O)[O-] | -0.515% | inactive
